# Screens (PubChem BioAssay)
# Shown are actives, neighbours in structure and some others; about 9.3% of the full set was active somewhere.
# Vaccinia mCherry: qHTS for Stage-Specific Inhibitors of Vaccinia Orthopoxvirus: mCherry Reporter Primary qHTS | Potency, µM (series often up to 36.5 µM), without a hit: at the highest dose activity change, negative = inhibition, hits mostly inhibitors | Vaccinia virus mCherry reporter infection, fluorescence | AID 720579, 2013 | 310,000 compounds, 0.63% hits; calls by dose curve; tested in A549 cells; also: potency is read from the fitted curve at half-maximal effect; nearly all actives have a fitted effect of over 35% in size
# HCMV antiviral: qHTS Assay for inhibitors of the human cytomegalovirus (HCMV) | HFF cells, HCMV-luciferase reporter, 72 h; stronger effect = lower value | activity change, negative = inhibition, % at 57.5 µM | 410,000 compounds, 4.5% hits; in the data active = activity change below about -60%; inconclusive = no clear call, values can overlap the other calls; inactive = above about -39%
#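 Screen run at 2 compound doses on HFFs infected with reporter HCMV, MOI 1 PFU/cell. Luciferase activity from cell lysates at 72 h post infection gave inhibition relative to buffer-only and Salinomycin wells.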
# FMDV antiviral: High Throughput Screening for Foot and Mouth Disease Virus Antivirals; FMDV antiviral cell-based qHTS; Potency, µM (titrated, usually from 57.9 µM), inactives show at the highest dose activity change, negative = inhibition, hits mostly inhibitors; 410,000 compounds, 1.2% hits; calls by dose curve; tested in HEK293T cells; also: read-out not given here; potency is read from the fitted curve at half-maximal effect; nearly all actives have a fitted effect of over 45% in size
# Sm TGR block: qHTS Assay for the Inhibitors of Schistosoma Mansoni Peroxiredoxins. Potency, µM (highest dose often 114 µM), for the others: top-dose activity change, negative = inhibition, usual class: inhibitors. purified TGR, DTNB reduction, TNB absorbance 405 nm. 360,000 compounds, 3% hits. Schistosoma mansoni thioredoxin glutathione reductase (TGR), Q962Y6; also: potency is read from the fitted curve at half-maximal effect; nearly all actives have a fitted effect of over 60% in size
#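 Kinetic colorimetric format: TGR-catalysed, NADPH-driven DTNB reduction monitored via TNB absorbance. Enzyme dispensed at 20 nM; compound exposure 15 min at room temperature before reaction start.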
# HCV inh: qHTS Assay for Inhibitors of Hepatitis C Virus (HCV); Huh7.5.1 HCVcc-Cre infection, luciferase reporter, 44 h; AID 651820, 2012; 340,000 compounds, 3.4% hits; Potency, µM (titrated, usually from 41.8 µM), for the others: at the top dose activity change, negative = inhibition, most hits filed as inhibitors; also: potency is read from the fitted curve at half-maximal effect
#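 Compounds are dispensed onto cells plated 4 h earlier at 1,000 per well, with HCVcc-Cre virus (about 0.5 moi) added next. Following 44 h of culture, luminescent signal is measured for 15 sec after 15 min with substrate at room temperature.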
# Vaccinia Venus: qHTS for Stage-Specific Inhibitors of Vaccinia Orthopoxvirus: Venus Reporter Primary qHTS. Vaccinia virus Venus reporter expression, fluorescence. Potency, µM (top dose mostly 36.5 µM), for the others: top-dose activity change, negative = inhibition, actives largely listed as inhibitors. 330,000 compounds, 0.46% hits; calls by dose curve; tested in A549 cells; also: potency is read from the fitted curve at half-maximal effect; nearly all actives have a fitted effect of over 30% in size
# Active calls of the source: *; i = inactive; ? = inconclusive; nt = no result given; [ ] = dose if it differs, or a comment. Unless noted, calls follow the shape of the dose curve; as a rule, active = well fitted curve in the direction sought with a large enough effect; inconclusive = small, poorly fitted or top-dose-only effect, or another doubt; inactive = no such curve, though single readings can be large; an effect the other way counts as inactive or inconclusive. % is scaled to controls: 0 for no effect and ±100 for the full control effect.
SMILES,Vaccinia mCherry,HCMV antiviral,FMDV antiviral,Sm TGR block,HCV inh,Vaccinia Venus
COCC(=O)Nc1cc(C(=O)N2CCCCC2c2nccs2)c2c(c1)nc(-c1ccncc1)n2C (stereo not given),-11%,nt,-9%,nt,nt,-3%
CCSc1cc(C)nc2c(-c3ccccc3)cnn12,nt,221,48%,5%,10µM*,nt
CCOC(=O)Cn1c(C)nc2ccccc21,nt,-30,-18%,-26%,-2%,-29%
CC(=O)c1c(C)[nH]c(C(=O)COc2cc(C)cc(C)c2)c1C,nt,-62*,-14%,-14%,?,nt
CCN(CC)S(=O)(=O)c1ccc2[nH]cc(C(=O)NCCCN3CCCCC3C)c(=O)c2c1 (stereo not given),-1%,-73*,nt,6%,-4%,-7%
COc1cc(/C=C/C(=O)c2ccccc2O)cc(OC)c1OC,3%,16,32µM*,?,14%,-11%
CCC1=[N+](CC(=O)c2ccc(Br)cc2)CCn2c(C)ccc21,nt,-28,-13%,18µM*,-3%,nt
O=C(/C=C/c1ccc2ccccc2n1)c1cc(Cl)ccc1O,-7%,14,40%,25µM*,16%,7%
O=C1C(C2=C(O)c3ccccc3C2=O)=Nc2ccccc21,nt,-78*,24%,?,10µM*,nt
CCN(CC(=O)Nc1cc(Cl)ccc1C)C(=O)CCOc1ccccc1C,?,-14,?,35µM*,-7%,?
Cc1ccc(N2C(S)=C(C#N)C(=O)NC2c2ccco2)cc1 (stereo not given),-7%,78,-6%,-8%,11%,-11%
CN(c1ccccc1)S(=O)(=O)c1ccccc1Br,-14%,-81*,-12%,0%,?,-2%
COc1ccc(OC)c(NC(=O)C(C)n2c(=O)c(-c3ccccc3NC(C)=O)nc3ccccc32)c1 (stereo not given),-14%,-2,-10%,-5%,nt,-11%
O=C(Nc1nc2cc(Cl)ccc2s1)C1CCCN(S(=O)(=O)c2cccc3cccnc23)C1 (stereo not given),-11%,nt,0%,8%,11µM*,?
COc1cccc(/C(O)=C2/C(=O)C(=O)N(CCN3CCOCC3)C2c2cccnc2)c1 (stereo not given),i,-21,-18%,22µM*,20%,-16%
CCOc1ccc(S(=O)(=O)Nc2ccc(C(=O)NCC(c3ccc(OC)cc3)N3CCOCC3)cc2)cc1 (stereo not given),nt,-13,6%,nt,-4%,nt
COc1cccc(CC2(CO)CCCN(Cc3ccccc3Cl)C2)c1 (stereo not given),nt,-3,-4%,-30%,?,nt
CCOC(=O)Cn1c(S(=O)(=O)Cc2ccccc2Cl)nc(-c2ccccc2)c1-c1ccccc1,nt,-32,1%,7%,8%,nt
COc1cccc(-c2nn(C)c3sc(C(=O)NCc4ccc(OC)cc4OC)cc23)c1,?,-39,-17%,10%,nt,-27%
CCOc1cccc(N(C(=O)C2COc3ccccc3O2)C(C(=O)NC2CCCCC2)c2ccc(O)cc2)c1 (stereo not given),-9%,118,-24%,-5%,15%,-16%
Clc1ccc(-c2nnc3sc(-c4ccccn4)nn23)cc1,nt,nt,nt,-17%,nt,nt
COc1ccccc1NC(=O)c1cnc(SCC(=O)NCC2CCCO2)n(C)c1=O (stereo not given),-11%,36,25µM*,3%,4%,-10%
O=C(O)c1cn(Cc2ccccc2)c2ccccc2c1=O,-13%,?,5%,-21%,17%,-4%
C=CCOc1nc(-c2ccncc2)nc2ccccc12,-12%,21,-19%,-15%,5µM*,1%
Cc1ccccc1NC(=O)COc1ccc2oc(=O)cc(C)c2c1,i,16,-10%,-1%,-21%,-13%
SMILES,Vaccinia mCherry,HCMV antiviral,FMDV antiviral,Sm TGR block,HCV inh,Vaccinia Venus
CN1CCC(C2(O)c3ccccc3CCc3ccccc32)CC1,-3%,?,6%,0%,7%,-8%
O=C(c1cccc(S(=O)(=O)NCc2ccccc2)c1)N1CCN(Cc2ccccc2)CC1,nt,-97*,-18%,-17%,-7%,-8%
COc1ccc(NC(=O)c2ccc(-c3ccc(C)c4ccccc34)o2)cc1,-13%,2,17%,45µM*,?,-22%
CC(C)(C)N1C(=O)c2ccccc2NC(=O)C1C(=O)NCCc1ccccc1 (stereo not given),-6%,13,5%,nt,nt,-1%
O=C(OCC(=O)N1CCN(C(=O)c2ccco2)CC1)c1cc(S(=O)(=O)Nc2ccc(Cl)cc2)ccc1O,-10%,2,-7%,45µM*,7%,-8%
O=C(Cn1ncc2c3ccccc3n(Cc3ccccc3F)c2c1=O)NCCc1ccc(Cl)cc1,-12%,23,15%,11%,nt,-23%
COc1ccc(-c2cc(-c3ccccc3)[n+](C)c(-c3ccccc3)c2)cc1,i,-101*,?,55%,?,-11%
COc1ccc(OC)c(C2SCCN2S(=O)(=O)c2cccc(C(F)(F)F)c2)c1 (stereo not given),-16%,-61*,nt,10%,?,-10%
CC1CN(C2CCN(S(=O)(=O)c3ccc4ccccc4c3)CC2)CC(C)O1 (stereo not given),nt,1,-13%,?,2%,nt
CCN(CC)c1ccc(/C=N/NC(=O)CCC(=O)NCc2ccccc2)c(O)c1,10µM*,-16,14%,-2%,?,?
O=C(Nc1ccc(F)c(Cl)c1)c1csc([C@H]2C[C@H](O)[C@@H](CO)O2)n1,-13%,12,10%,nt,nt,-14%
O=C(Nc1ccc(-c2cn3ccsc3n2)cc1)C1COc2ccccc2O1 (stereo not given),?,-23,?,7%,14µM*,?
CCOC(=O)c1ccc(NC(=O)c2c(NCc3sccc3C)sc3c2CCCCC3)cc1,-6%,-11,29%,50µM*,nt,17%
Cn1c(=O)c2c(ncn2CC(=O)Nc2ccccc2N2CCOCC2)n(C)c1=O,nt,nt,-8%,7%,5%,nt
O=C(CSc1nc(-c2ccccc2)c(-c2ccccc2)[nH]1)Nc1ccc2c(c1)OCO2,-27%,-68*,-18%,-10%,?,-27%
Cc1cc(/C=C2/SC(=S)N(c3ccc([N+](=O)[O-])cc3)C2=O)c(C)n1-c1cccnc1,nt,-83*,?,0%,2.5µM*,nt
